Screening results: PubChem BioAssay, several laboratories
TWEAK-Fn14 inh: inhibitors of TWEAK-Fn14 signaling, primary screen, luciferase reporter cells, uHTS. hit rate 2% among 360,000. TWEAK-stimulated Fn14 reporter cells, luciferase luminescence, 8 h. inhibition, % at 10 µM. AID 1159606, 2016; in the data active means inhibition above about 50%
KKLEB cytotox: cytotoxicity in KKLEB CF airway cells, primary screen, cytotoxicity control for CF NF-kB inhibitor project, cell-based, uHTS, fluorescence assay plates | KKLEB CF airway cells viability, ATPlite luminescence, overnight; active compounds read low; cells stimulated with P. aeruginosa culture filtrate | activity change (cytotoxicity), % at 5 µM | hit rate 0.36% among 360,000;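 active means corrected activity change at or below -50% at 5 µM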
HIF-2a inh: HIF-2a reporter inhibitors, primary screen, luminescence, 786-0 RCC cells. 786-0 RCC cells HIF-2a reporter, luciferase luminescence, overnight. inhibition, % at 18.8 µM. hit rate 0.72% among 360,000. AID 624352, 2012;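 active means inhibition of the luminescence signal of 40% or more relative to plate controls, in a single-dose primary screen at 18.75 µM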
hiPSC survival: enhancers of single-cell hiPSC survival, primary screen, ATPlite luminescence | 100% = ROCK inhibitor wells, 0% = DMSO | survival enhancement, % at 20 µM | hit rate 0.044% among 360,000 | AID 602274, 2012; in the data active means survival enhancement above about 18%;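 further: cells exposed to compounds for 16 hours before the ATP read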
CF NFkB block: inhibitors of PAF-induced NF-kB signaling, primary screen, cell-based, GFP fluorescence, uHTS; KKLEB NF-kB-GFP reporter, GFP fluorescence overnight; inhibition, % at 5 µM; hit rate 0.86% among 360,000; AID 588850, 2011;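 active means at least 50% inhibition at 5 µM, scaled per plate between neutral and stimulator controls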;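 further: PAF is a Pseudomonas aeruginosa culture filtrate used as stimulus; plate controls were PAF-stimulated DMSO wells for no effect and unstimulated DMSO wells for full effect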
LGR2 inh: inhibitors of bursicon-induced LGR2 CRE-luciferase signal, primary screen, cell-based, HEK293, CRE-luciferase reporter, bursicon stimulation; Drosophila bursicon receptor LGR2 (rickets); AID 720647, 2013; inhibition, % at 9.99 µM; hit rate 0.35% among 380,000; bursicon-stimulated, 4 h;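 active means drop in luminescence signal, shown as inhibition above about 50% in the replicate tests, limit read from the data, passing the limit was not always enough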;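 further: agonist challenge used bursicon conditioned medium at about half maximal strength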
Active calls of the source: *; · = no result given. A selection: hits, their analogues and other compounds. The true share with any hit is near 2.3%.

SMILES | TWEAK-Fn14 inh | KKLEB cytotox | HIF-2a inh | hiPSC survival | CF NFkB block | LGR2 inh
O=C(O)c1ccc(S(=O)(=O)/N=C2\C=C(Nc3ccccc3F)C(=O)c3ccccc32)cc1 | 96* | -70* | -14 | -1 | 102* | 101*
c1ccc(CNc2nc(NCc3cccs3)nc3ccsc23)cc1 | 8 | -20 | -8 | 0 | 0 | 57*
Cc1csc(N/N=C/c2ccccn2)n1 | 72* | -23 | 1 | -4 | -7 | 69*
O=C(Nc1cc(Sc2ccccn2)cc([N+](=O)[O-])c1)c1cccc(Cl)c1 | 78* | -12 | 4 | 1 | 4 | 35
CCC(=O)N[C@@H]1CC[C@@H](CCNS(=O)(=O)c2ccc(Cl)cc2)O[C@H]1CO | · | · | · | · | · | 5
CCOC(=O)COc1ncn(-c2ccccc2)n1 | -27 | 2 | 8 | 6 | 1 | ·
CCCN1[C@H](C(=O)N2CCOCC2)[C@@H](CO)[C@@H]2Cn3c(ccc(-c4ccncc4)c3=O)[C@@H]21 | · | · | · | · | · | -4
O=C(NCCC1=CCCCC1)c1ccc(=O)oc1 | -21 | 9 | 2 | -1 | 0 | ·
COc1cc(/C=C/c2nc3ccccc3c(=O)[nH]2)cc(Cl)c1O | -27 | -6 | -13 | -1 | 20 | -2
Cc1cc(C2=NNC(=NC3CC3)SC2)c(C)n1-c1ccccc1F | 104* | -58* | 89* | -2 | -16 | 95*
CCCCCCN1C=CC(=C2C(=O)c3ccccc3C2=O)C=C1 | 97* | -58* | 39 | -1 | -20 | 94*
CCC[C@H](CN[C@@H](CNC)[C@H](C)O)NCCc1ccc(OC)cc1 | -13 | 1 | 8 | -2 | -7 | -1
CCCN1[C@@H]2c3ccc(-c4cccc(C(=O)N(C)C)c4)c(=O)n3C[C@@H]2[C@@H](CO)[C@@H]1C(=O)NCCOC | · | · | · | · | · | -8
COc1cc(-c2nc3ccccc3s2)ccc1O | -17 | 0 | -216 | -2 | -24 | ·
CO[C@@H]1CN(C)C(=O)c2ccc(NC(=O)Nc3ccccc3F)cc2OC[C@H](C)N(C(C)=O)C[C@@H]1C | · | · | · | · | · | 7
CC(NC(=O)COC(=O)c1cccs1)c1ccccc1 (configuration not stated) | 30 | -2 | 11 | 0 | -20 | -10
C[C@@H](NC(=O)[C@@H]1[C@@H](CO)[C@@H]2Cn3c(ccc(-c4cccnc4)c3=O)[C@H]1N2C)c1ccccc1 | · | · | · | · | · | -3
CC(C)NC(=O)N[C@H]1CC[C@@H](CC(=O)N2CCCCC2)O[C@H]1CO | · | · | · | · | · | 20
O=C(N[C@@H]1CC[C@@H](CCn2cc(C3(O)CCCC3)nn2)O[C@H]1CO)C1CC1 | · | · | · | · | · | 9
CCOC(=O)c1c(C)sc2c1N(C(=O)CCl)c1cc(Cl)ccc1S2 | 39 | -76* | 91* | -2 | 69* | ·
COc1ccc(NC(=O)c2ccc(-c3ccccc3)cc2)cc1NS(=O)(=O)c1ccc(F)cc1 | 62* | 0 | -6 | 0 | 7 | -7
C[C@H](CO)N1C[C@H](C)[C@@H](CN(C)C)Oc2ncc(-c3ccccc3F)cc2C1=O | · | · | · | · | · | -14
COc1ccc(NC(=O)c2c(-c3ccccc3Cl)noc2C)c(OC)c1 | -20 | -6 | -25 | 2 | -5 | ·
Cc1cc(C)c2[nH]c(O)c(N=NC(=S)NCC3CCCO3)c2c1 (configuration not stated) | 9 | -3 | 10 | 2 | 7 | -1
N#Cc1cccc(-c2ccc([C@@H]3[C@H](CO)N4CCCCN(C(=O)Nc5cccc(F)c5)C[C@@H]34)cc2)c1 | · | · | · | · | · | 96*
SMILES | TWEAK-Fn14 inh | KKLEB cytotox | HIF-2a inh | hiPSC survival | CF NFkB block | LGR2 inh
CCOc1ccc(C(c2c(NC(=O)c3ccccc3)sc(C)c2C)N2CCN(C)CC2)cc1 (configuration not stated) | 17 | -10 | -45 | 0 | 27 | ·
C[C@@H]1CN([C@H](C)CO)S(=O)(=O)c2ccc(-c3cccnc3)cc2O[C@H]1CN(C)CC1CC1 | · | · | · | · | · | 2
COc1ccc(CN(C)C(=O)c2cccc(NC(=O)CC3SC(N4CCCCC4)=NC3=O)c2)c(OC)c1 (configuration not stated) | 74* | 8 | -5 | 0 | 7 | 28
O=C(C[C@H]1CC[C@H]2[C@@H](COC[C@H](O)CN2Cc2ccc(Cl)cc2)O1)NCCc1ccccc1 | · | · | · | · | · | -13
COc1cccc2oc3ccc(C#Cc4ccccn4)cc3c(=O)c12 | 10 | -19 | -195 | -2 | -138 | 83*
Oc1cccc(-c2nc3ccccc3s2)c1 | 54* | -11 | -107 | -2 | -8 | ·
CCC(=O)/C=C1/Sc2ccccc2N1CC | 16 | 13 | -7 | -2 | 2 | 2
CC(C)C[C@H]1COCc2cn(nn2)CC[C@H](Cc2ccccc2)C(=O)N1 | · | · | · | · | · | -4
CC(=O)n1cc(N(C(=O)CCl)c2ccc([N+](=O)[O-])cc2)c2ccccc21 | 37 | -83* | 30 | 0 | 80* | -10
O=C(Nc1ccccc1O)c1ccc2c(c1)C(=O)N(N1C(=O)c3ccccc3C1=O)C2=O | 1 | 5 | 13 | 0 | -17 | 8
Cn1c(=O)c2c(nc(NCCNC(=O)c3ccco3)n2Cc2ccccc2)n(C)c1=O | 98* | -1 | 13 | 0 | -11 | 12
O=C(O)CCCNS(=O)(=O)c1ccccc1 | 62* | 2 | 3 | 0 | 0 | ·
CCCNc1ccc(C(=O)OCC)cc1[N+](=O)[O-] | -16 | 4 | -279 | 0 | 9 | -47
COc1ccc(-c2cc(C3CC3)nc(SCC(=O)c3cccs3)c2C#N)cc1 | -13 | -21 | 20 | 6 | -7 | 7
COc1cc(-c2noc(C)c2C#Cc2ccccn2)cc(OC)c1OC | -8 | -7 | -13 | -2 | 11 | -7
CC(C)c1ccc(NC(=O)c2ccc(-c3ccnn3C)c3ccoc23)cc1 | 79* | 2 | -135 | -3 | -4 | ·
NC1=CC(=O)C(=O)c2ccccc21 | -66 | -26 | 0 | 0 | 68* | 19
O=C(NC1CCCCC1)C(c1ccccc1)N(Cc1ccco1)C(=O)c1csnn1 (configuration not stated) | 64* | -8 | 1 | 0 | -4 | 1
Cc1cccc(OCC(=O)Nc2ccc3c(c2)nc(CN2CCCCC2)n3C)c1 | 81* | 9 | -3 | -1 | -9 | 0
O=C(C[C@@H]1CC[C@@H]2[C@H](COC[C@@H](O)CN2Cc2ccccc2)O1)NCCCN1CCOCC1 | · | · | · | · | · | -2
COc1ccc(-c2nc3ccccc3[nH]2)cc1 | 66* | -18 | -40 | -5 | -10 | 12
O=C(CSc1ncccc1-c1nc2ccccc2[nH]1)N1CCc2ccccc21 | 67* | -13 | -59 | 2 | -10 | -21
CCC(=O)Nc1ccc2c(c1)C(=O)N(C)[C@@H]1CC[C@H](CC(=O)NCCc3ccncc3)O[C@H]1CO2 | · | · | · | · | · | 22
